The list is not random: actives were taken first. Their share in the collection is about 1.8%.
TLR4-MyD88 BLA = TLR4-MyD88 interaction inhibition in cells; HeLa CL3-4 TLR4/MyD88 BLA complementation, FRET ratio; inhibition, % at 8.4 µM; hit rate 0.18% among 200,000; AID 861; in the data active = inhibition above about 25%;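 also: 0% = vehicle and 100% = reference inhibitor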
TLR9-MyD88 inh = blocks human TLR9 binding to MyD88 | inhibition, % at 4.98 µM | CHO BLA complementation TLR9-MyD88, CCF4 FRET ratio | Q9NR96+Q99836 | hit rate 0.21% among 340,000;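 active = inhibition above the mean over all tested compounds plus 3 SD, cut at about 21% in these data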;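 also: 0% = DMSO only wells and 100% = clavulanate BLA inhibitor control wells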
Mcl1 Bid PPI = disrupts binding of human Mcl-1 to Bid peptide; inhibition, % at 21.7 µM; hit rate 0.97% among 220,000; TR-FRET Mcl-1/Bid-Dy647 peptide binding, 1536-well;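 active = compounds that cut the binding signal by more than half at the single screening dose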;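 also: His-tagged Mcl-1 with europium anti-His antibody binding Bid BH3 peptide; 0% = Mcl-1 plus peptide wells and 100% = peptide-only wells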
Target sequence (Q07820 whole entry, looked up): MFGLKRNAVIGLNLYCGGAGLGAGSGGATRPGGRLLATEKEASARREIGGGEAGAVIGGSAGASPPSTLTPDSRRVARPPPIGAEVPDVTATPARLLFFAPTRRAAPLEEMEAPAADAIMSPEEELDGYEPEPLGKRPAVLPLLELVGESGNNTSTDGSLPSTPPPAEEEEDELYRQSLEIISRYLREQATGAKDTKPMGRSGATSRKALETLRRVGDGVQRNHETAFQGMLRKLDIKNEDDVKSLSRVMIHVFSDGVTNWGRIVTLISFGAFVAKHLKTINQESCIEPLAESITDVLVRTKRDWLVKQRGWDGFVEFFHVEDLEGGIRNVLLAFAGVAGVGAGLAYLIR
Mcl1-Noxa inh = disrupts binding of human Mcl-1 to Noxa peptide | Q07820 | TR-FRET Mcl-1/Noxa peptide binding, 2 h | inhibition, % at 21.7 µM | hit rate 1.5% among 220,000 | AID 1022;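 active = compounds that cut the protein-peptide binding signal by more than 50% relative to plate controls in a single-dose test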;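 also: His-tagged Mcl-1 with rhodamine Noxa BH3 peptide and terbium anti-His antibody; 0% = Mcl-1 plus Noxa peptide wells and 100% = peptide-only wells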
NOD2-RIPK2 inh = inhibitors of human NOD2-RIPK2 interaction; hit rate 0.38% among 360,000; inhibition, % at 4.98 µM; AID 624267; CHO BLA complementation NOD2-RIPK2, CCF4 ratio; O43353; in the data active = inhibition above about 21%;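 also: 0% = vehicle only and 100% = reference blocker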
Mcl-1 Bim block = disrupts Bim peptide binding to human Mcl-1 | Q07820 | Bead-based flow cytometry, Bim peptide-Mcl-1 binding | inhibition, % at 10 µM | hit rate 0.1% among 190,000 | AID 1009; in the data active = inhibition above about 40%;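 also: 0% = no compound tracer wells and 100% = peptide blocker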
An asterisk follows results filed as active; / = no result shown.

SMILES	TLR4-MyD88 BLA	TLR9-MyD88 inh	Mcl1 Bid PPI	Mcl1-Noxa inh	NOD2-RIPK2 inh	Mcl-1 Bim block
CC[C@]1(C(=O)OC)[C@H]2C(=O)N(C)C(=O)[C@H]2[C@H]2CN=C(SCc3ccc(OC)cc3)N21	/	-4.7	/	/	-0.9	/
CCOC(=O)CNC(=O)C1CCN(S(=O)(=O)c2ccc(-c3nn[nH]n3)cc2)CC1	/	-6.0	/	/	-0.7	/
O=[N+]([O-])c1ccc(/C=N/Nc2ccnc3cc(Cl)ccc23)o1	/	3.4	/	/	-15.5	/
O=C(Nc1ccncc1)c1cc(S(=O)(=O)N2CCOCC2)ccc1Cl	/	-3.9	/	/	-0.4	/
Cc1cc(NS(=O)(=O)c2ccc(NC(NC(=O)C(C(F)(F)F)C(F)(F)F)(C(F)(F)F)C(F)(F)F)cc2)no1	1.4	4.7	70.7*	40.1	-8.0	1.0
O=C(O)CCc1nn2c3ccccc3n(CC(=O)c3ccccc3)c2nc1=O	5.3	-3.6	73.6*	28.5	-1.5	3.0
Cc1ccc(C)c(OCc2cc(C(=O)NC3CCOC(C)(C)C3)no2)c1 (stereo not drawn)	/	-1.2	/	/	7.5	/
Cc1cc2ccccc2n2c(SCC(=O)NCc3cccs3)nnc12	-2.5	1.0	6.9	66.5*	0.4	5.0
Cc1cc(/C=c2\sc3nc4ccccc4n3c2=O)c(C)n1-c1ccc(C(=O)O)cc1	-1.1	0.3	-11.7	64.8*	12.6	0.0
Cc1cc(OCC(=O)NCCc2ccc(Cl)cc2)c2c(C)cc(=O)oc2c1	/	-4.9	/	/	-1.3	/
CC1=CC(=O)C=C(C)C1=NOC(=O)c1cccc([N+](=O)[O-])c1	-9.6	-13.7	-10.4	52.8*	-5.0	-3.0
Cc1ccc(-c2csc(NC(=O)c3ccno3)n2)cc1	-1.2	-0.2	16.1	55.8*	7.6	-1.0
Cc1ccc(-n2[nH]c(C)c(C=Nc3ccc4[nH]c(=O)[nH]c4c3)c2=O)cc1	-3.9	5.7	9.7	62.2*	8.8	2.0
CN1C[C@@H]2[C@@H]3C(=O)N(Cc4ccccc4)C(=O)[C@@H]3[C@](Cc3ccccc3)(C1=O)N2C(=O)c1ccc(Cl)cc1	/	0.9	/	/	4.1	/
CN(C)c1ccc(N=C/C=C2\N(C)c3ccccc3C2(C)C)cc1	8.0	-15.5	-147.5	70.8*	0.4	1.0
C=C1CCN([C@@H](CC(C)C)C(=O)NCc2ccco2)S(=O)(=O)c2ccccc21	/	0.3	/	/	-6.9	/
C/C(Cl)=C\Cn1c(N2CCCC2)nc2c1c(=O)n(C)c(=O)n2C	/	-5.5	/	/	-10.5	/
O=C(O)CCCN1C(=O)/C(=C\c2ccc(-c3nc4ccccc4s3)o2)SC1=S	/	11.7	87.2*	104.3*	5.5	/
Cc1ccccc1NC(=S)N/N=C/c1ccc(O)cc1O	/	2.8	-255.7	60.2*	-6.8	/
O=[N+]([O-])c1ccc2c(c1)N([O-])C1(CCCCC1)[N+]2=O	/	/	-23.5	83.2*	/	/
C[C@H](NC(=O)N1CCn2c1nc1ccccc12)C(=O)NC1CC1	/	5.0	/	/	3.6	/
CCC1CSC(Nc2ccc(C(=O)/C=C/c3ccc(Oc4ccccc4)cc3)cc2)=N1 (stereo not drawn)	-19.4	-6.2	5.5	11.4	0.9	-1.0
CN(C)c1ccc(P(=O)(OCc2ccccc2)C(O)c2ccccc2)cc1 (stereo not drawn)	/	4.5	-79.8	4.4	-1.6	/
Cc1c(CCC(=O)O)c(=O)n2c([nH]c3ccccc32)c1C#N	6.6	-1.5	-76.0	18.2	-11.9	0.0
COc1cc2c(cc1NC(=O)CSc1nccn1C)oc1ccccc12	11.3	-10.2	-3.5	56.6*	6.6	0.0
SMILES	TLR4-MyD88 BLA	TLR9-MyD88 inh	Mcl1 Bid PPI	Mcl1-Noxa inh	NOD2-RIPK2 inh	Mcl-1 Bim block
O=C(NCc1ccco1)c1cc2nc(-c3ccc4c(c3)OCO4)cc(C(F)(F)F)n2n1	9.5	2.9	-16.0	27.1	7.2	-3.0
CCN=C1SC(C(=O)Nc2ccc(OCC)cc2)CC(=O)N1CC (stereo not drawn)	8.6	/	-22.4	10.5	-4.3	0.0
COc1ccc2[nH]c(=O)c(CNC3CCCCC3)cc2c1	11.7	-4.8	70.3*	3.6	-0.2	-2.0
COc1ccc(OC)c(Nc2nc(=O)c3cccnc3s2)c1	-5.0	10.1	-59.2	55.7*	2.3	0.0
Cc1ccc(N(CCC#N)C(=O)COC(=O)C2CCN(S(=O)(=O)c3ccc4c(c3)OCCO4)CC2)cc1	/	-1.7	/	/	-10.1	/
CCc1ccc(NS(=O)(=O)c2ccc3[nH]cc(C(=O)NCC4CCCO4)c(=O)c3c2)cc1 (stereo not drawn)	-3.0	-8.0	54.3*	16.2	4.3	-4.0
Cc1ccc(NC2=CC(=O)CC(C)(C)C2)cc1C	2.1	-0.8	-20.7	-13.3	1.3	0.0
CCOC(=O)Cc1csc(SCn2nnc3ccccc3c2=O)n1	13.3	2.0	-18.0	-5.5	-2.0	-6.0
Cc1[nH]n(-c2ncc(-c3ccccc3)s2)c(=O)c1C(c1ccc(Cl)cc1)C(C#N)C#N (stereo not drawn)	-9.7	-16.6	18.0	80.7*	1.6	0.0
C/C=C\C(=O)Nc1cccc(C2=NOC3(C2)C[C@@H](C(N)=O)N(C(=O)C2(C)CC2)C3)c1 (stereo partly drawn)	/	-9.5	-32.3	-29.8	-3.9	/
Cn1c(=O)c2c(-c3ccccc3)n(-c3cc([N+](=O)[O-])ccc3O)cc2n(C)c1=O	/	4.5	/	/	-3.9	/
CCN(CC)S(=O)(=O)c1cc(C(=O)Nc2cc(C)[nH]n2)ccc1Cl	/	-7.3	/	/	-2.9	/
O=C(CCN1C(=O)/C(=C/c2cccc(Br)c2)SC1=S)NNC(=O)c1cccnc1	-3.1	-8.1	66.8*	46.0	-4.7	7.0
COc1ccc(CCNc2nc(-c3ccncc3)cs2)cc1OC	/	1.1	-10.6	-0.2	0.0	/
Cc1cc2nc(-c3ccc(SCc4ccc(C(=O)O)cc4)nc3)[nH]c2cc1C	-28.4	4.5	-61.7	75.8*	1.0	4.0
CCc1ccc(O)c(N=Cc2ccccc2O)c1	8.8	8.7	-15.6	2.4	-13.6	-2.0
O=C1CCCc2oc3c(cc(NS(=O)(=O)c4ccc5c6c(cccc46)C(=O)N5)c4ccccc43)c21	/	2.5	-76.1	61.3*	5.1	/
N#Cc1c(N)sc(=S)c2c1CCCCC2	-1.4	9.7	25.2	71.0*	11.8	-4.0
O=C1SC(SCc2ccccc2Cl)=N/C1=C\c1ccc(C(=O)O)cc1	8.6	0.1	-34.4	80.2*	1.1	-2.0
Cc1ccc(N(C(=O)C(F)(F)F)C(C(=O)NC2CCCCC2)c2cccs2)cc1C (stereo not drawn)	17.6	-0.7	66.1*	-9.4	-4.9	1.0
COc1cccc(/C=C2\SC(=S)N(CCCC(=O)NC3=NCCS3)C2=O)c1	/	-1.7	/	/	2.2	/
COc1ccc2nc(-c3ccco3)c(-c3ccco3)nc2c1	-3.1	-5.8	26.0	101.0*	-5.8	3.0
CCCN(c1ccccc1C(=O)O)S(=O)(=O)c1ccc2c(c1)n(C)c(=O)n2C	/	-0.8	/	/	-4.3	/
COCC(=O)Nc1ccc([N+](=O)[O-])cc1OC	-1.9	-6.5	10.8	5.9	-0.8	-4.0
Cc1cccc(C)c1NC(=O)CSc1nc(COc2ccccc2)nc2ccccc12	-10.5	-1.2	58.6*	-0.1	-1.4	10.0
COc1ccccc1C(=O)N/C(=C\c1cn(S(=O)(=O)N(C)C)c2ccccc12)C(=O)N1CCCCC1	/	15.2	/	/	-4.2	/
O=C(CC1Nc2cccc3cccc(c23)NC1=O)Nc1ccccc1 (stereo not drawn)	0.7	2.0	-48.4	54.0*	-3.4	-4.0
